In general, % Inhibition refers to the drop in the measured response relative to a control, in per cent.

Structures are written as SMILES. Out of some 150,000 compounds screened, about 540 (0.36%) showed an effect of 50% or more. Shown is part of a subset that was picked to be rich in strong results.

The experiment relates to Plasmodium falciparum. The experiment in a line: Primary screen in NF54 nanoGlo assay, in single point, at 2uM, 72h; a lower Z score goes with more inhibition. The format is functional, Erythrocyte. Conditions: timepoint 72 hour.
On to `CC(C1CC1)n1cc(NC(=O)N2CCC(C(F)(F)F)C2(C)C)cn1` (configuration not stated), for which the “% Inhibition” value is recorded as -10% and the Z score was determined as 1.23.
For `c1ccc([C@@H]2CN(C3CC3)CC3(CCN(Cc4ccncc4)CC3)C2)cc1` the same measures were -1% and 0.23.
On to `Cc1nc(-c2ccco2)ccc1C(=O)N[C@@H](C)c1nnnn1C`, for which the “% Inhibition” value is -12% and the Z score was 1.8.
Consider `Cc1ccc(N2CCOCC2)c(NC(=O)C2CCCCC2)c1`, for which the “% Inhibition” value was determined as -1% and the Z score is recorded as 0.12.
As for `COc1ccc(C[C@@]2(CCC(=O)N3CCCCC3)CCC(=O)N2)cc1`, the “% Inhibition” value is 4% and the Z score is -0.58.
Turning to `O=C(c1cnc2ccsc2c1)N1CC2(CCCCC2)C1`, the “% Inhibition” value is -15% and the Z score is 2.61.
On to `CNC(=O)c1ccc(NC2CC3CC3C2)nn1` (configuration not stated), for which the “% Inhibition” value is on record as 6% and the Z score is recorded as -0.99.
In the case of `CCOC(=O)CCn1cc(F)c(=O)[nH]c1=O`, the “% Inhibition” value came out at 74% and the Z score is recorded as -6.55.
With `CN(C)S(=O)(=O)N1CCC2(CCC(=O)N(CCc3ccccn3)C2)CC1`, the “% Inhibition” value is given as -12% and the Z score amounted to 1.7.
Take `Cc1nc2cc(NC(=O)c3ccccn3)ccc2o1`: the “% Inhibition” value is reported as 11% and the Z score is on record as -1.99.
On the same counts, the results for `COc1ccc(Cl)cc1C(=O)Nc1ccnn1C[C@H]1CCOC1` are 3% and -0.37.
As for `Cc1cc(NC(=O)C(=O)NC2CC(C)CC(C)(C)C2)n(-c2nc3c(c(=O)[nH]2)CCC3)n1` (configuration not stated), the “% Inhibition” value was found to be 85% and the Z score is given as -13.4.
Take `CCCc1c(C(=O)N2CCNc3ncccc32)cnn1C1CCCC1`: the “% Inhibition” value is recorded as -7% and the Z score was 1.14.
Take `O=C(c1ccc2c(c1)OCO2)N1CCn2c1nc1ccccc12`: the “% Inhibition” value was determined as 72% and the Z score is given as -0.31.
Consider `N[C@@H]1CCN(C(=O)c2cccnc2Oc2cccc(Br)c2)C1`, for which the “% Inhibition” value is given as -12% and the Z score amounted to 1.38.
For `Cn1ccnc1CN(Cc1cccnc1)C1CCCCCC1` the same measures were 2% and -0.44.
As for `Cc1cc(N(C)C)nc(NCCNC(=O)Nc2cccc(F)c2C)n1`, the “% Inhibition” value is recorded as 20% and the Z score is recorded as -2.61.
For `CN1C[C@]2(CCCN(Cc3ccc(OCC(=O)c4ccccc4)cc3)C2)CCC1=O` the same measures were -5% and 0.67.
Consider `Cc1nn(-c2nc3ccccc3[nH]2)c2c1[C@@H](c1ccc(Cl)c(Cl)c1)CC(=O)N2`, for which the “% Inhibition” value was 14% and the Z score came to -1.74.
In the case of `CNS(=O)(=O)CC1CCCN1CC1CCC(C)O1` (configuration not stated), the “% Inhibition” value stood at -5% and the Z score is reported as 0.75.
In the case of `O=C(c1ccccc1)C1C(c2ccccc2)N1C(=O)c1cccc(Cl)c1` (configuration not stated), the “% Inhibition” value worked out at -7% and the Z score is 0.84.
`Cc1ccc(C2=C[C@@H](c3ccc(Cl)cc3)n3nc(NC(=O)c4ccccc4)nc3N2)cc1`: the “% Inhibition” value stood at 84% and the Z score is -8.34.
Turning to `CCc1cccc2c(C3=CCN(C(=O)Nc4cn[nH]c4)CC3)c[nH]c12`, the “% Inhibition” value came to -8% and the Z score is on record as 1.44.
Consider `CCN1CCN(C2CCN(c3ncc(F)c(OC)n3)CC2)CC1`, for which the “% Inhibition” value is listed as 51% and the Z score is on record as -7.32.
As for `Cc1ccc(NC(=O)Cn2cc(S(=O)(=O)N3CCCCCC3)ccc2=O)c(C)c1`, the “% Inhibition” value is recorded as -2% and the Z score amounted to 0.3.
For `Cc1nn(C)c(Cl)c1-c1nc2c([nH]1)c(C)nn2C1CCCCC1`, the “% Inhibition” value is 1% and the Z score turned out to be -0.09.
Take `CCN1CCCCc2cc(C(=O)N[C@H]3CCS(=O)(=O)C3)sc21`: the “% Inhibition” value is -2% and the Z score was 0.2.
In the case of `O=C(Nc1ccc(C2(c3ccc(NC(=O)c4ccc(F)cc4)cc3)c3ccccc3C(=O)c3ccccc32)cc1)c1ccc(F)cc1`, the “% Inhibition” value worked out at 77% and the Z score is given as -2.85.
With `CCc1nc2cc(N3CCC(C(=O)NCc4cc(F)cc(F)c4)CC3)cnc2nc1CC`, the “% Inhibition” value is -5% and the Z score came to 0.82.
Consider `Cc1noc(C)c1C(=O)N1CCC[C@H](Oc2ncc(Cl)cn2)C1`, for which the “% Inhibition” value was -3% and the Z score was found to be 0.45.
On the same counts, the results for `Cc1cccc([C@@H](NC(=O)Nc2ncco2)C(F)(F)F)c1` are 54% and 1.59.
Consider `Nc1nc(N2CCN(Cc3ccc(F)cc3)CC2)cc([C@H]2C[C@@H](N)C2)n1`, for which the “% Inhibition” value stood at 16% and the Z score is -2.35.
Consider `Cn1nccc1[C@@H]1CN(C(=O)NCc2ccon2)CCO1`, for which the “% Inhibition” value is reported as -3% and the Z score turned out to be 0.43.
On the same counts, the results for `C[C@H](Nc1nc2nonc2n2nnnc12)c1ccccc1` are 27% and -3.54.
For `O=C(c1ccncc1F)N1CCCC[C@@H]1CCc1ccccn1` the same measures were -23% and 2.29.
As to `CN1CCC[C@@H]1CCNC(=O)c1ccc2nc(-c3ccc(F)cc3)cn2c1`, the “% Inhibition” value is 8% and the Z score is recorded as -1.12.
Take `N#C[C@H]1C(=O)c2ccccc2N(Cc2ccccc2)C1=O`: the “% Inhibition” value is on record as -5% and the Z score was 0.84.
With `C=C(C)C(=O)Nc1ccc(Cc2ccc(NC(=O)C(=C)C)c(O)c2)cc1O`, the “% Inhibition” value is listed as 0% and the Z score is on record as -0.04.
Consider `Cc1cccc2c1OCC[C@@H]2NCc1cnn(C(C)C)c1`, for which the “% Inhibition” value is reported as 0% and the Z score was determined as 0.
As to `COc1cc(=O)n2c(c1C(=O)NC1CCN(Cc3ccccc3)CC1)CCCCC2`, the “% Inhibition” value is recorded as -8% and the Z score is on record as 0.91.
As to `c1ccc(C2(c3ccccc3)O[C@@H](c3cccnc3)Nc3ccccc32)cc1`, the “% Inhibition” value is recorded as -4% and the Z score stood at 0.54.
In the case of `Cc1ccc(C(=O)Nc2c(C)nc(N3CCOCC3)nc2C)cc1C`, the “% Inhibition” value is given as 13% and the Z score is given as -2.05.
For `O=C(N[C@@H]1CN(Cc2ccc(CO)o2)CCC[C@H]1O)c1ccc(OCc2ccccc2)cc1`, the “% Inhibition” value is 26% and the Z score is given as -2.94.
On the same counts, the results for `COc1nc(NC2CCS(=O)(=O)CC2)ncc1F` are 65% and -7.11.
Consider `Cc1nc(O)nc(O)c1CN1CCOCC1`, for which the “% Inhibition” value was -10% and the Z score is on record as 1.65.
On the same counts, the results for `COC1CCCC(CC(=O)NC2CC(=O)N(C)C2)C1` (configuration not stated) are 2% and -0.4.
`O=C(NCCc1cn2c(n1)CCCC2)c1cccnc1`: the “% Inhibition” value is reported as -1% and the Z score came to 0.23.
Consider `Cc1c(C)n(CC(O)CNC(C)c2ccccc2)c2c(Cl)cccc12` (configuration not stated), for which the “% Inhibition” value is reported as 59% and the Z score came to -7.71.
`Cc1nncn1C1CCN(S(=O)(=O)c2ccc(Cl)cc2)CC1`: the “% Inhibition” value amounted to -11% and the Z score is reported as 1.89.
On to `O=C(Nc1onc2c1CCC2)c1cccc2ccccc12`, for which the “% Inhibition” value is reported as 20% and the Z score is recorded as -2.27.
Take `O=C(CC(F)(F)F)N1CCC[C@H](Oc2ncccn2)C1`: the “% Inhibition” value is reported as 14% and the Z score is listed as -1.95.

Source of the values: ChEMBL document CHEMBL4888484, “Replenishing the malaria drug discovery pipeline: Screening and hit evaluation of the MMV Hit Generation Library 1 (HGL1) against asexual blood stage Plasmodium falciparum ,using a nano luciferase reporter read-out” (2022).
